Test [1] is described as follows: optical density shifts of acrAB sulA E. coli – strain DRC41, OD650, 48 h, E. coli filamentation inducer project, primary screen (AID 1152).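 Also: E. coli MC1000 strain DRC41 lacking acrAB efflux pump and sulA.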 The conditions noted are these: higher = more signal, called active from +8 up or from −8 down.
Test [2] is described as follows: probe aLefty1 binding on compound microarray – biochemical, small-molecule microarray, 635/667 nm fluorescence, primary screen (AID 1153).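 Also: score merges spot fluorescence with signal-to-noise ratio from the scanned slide images.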 As to conditions: higher = more signal.
Test [3] is described as follows: plasmodial surface anion channel blockers, osmotic lysis – cell-based, P. falciparum Indochina, OD700, 1 h, primary screen (AID 1154). As to conditions: P. falciparum Indochina infected RBC osmotic lysis, higher = more signal, called active from +8 up or from −8 down.
Test [4] in a line: plasmodial surface anion channel blockers, osmotic lysis – cell-based, P. falciparum Indochina, OD700, 2 h, primary screen (AID 1155).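 Also: lysis reports solute entry through the parasite surface anion channel PSAC.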 The conditions noted are these: P. falciparum Indochina infected erythrocytes, higher = more signal, called active from +8 up or from −8 down.
The nature of test [5]: changes in parasitized red cell lysis, either direction – P. falciparum Indochina, OD700, 3 h, PSAC antagonist project, primary screen (AID 1156). As to conditions: P. falciparum-infected erythrocytes, osmotic lysis, higher = more signal, called active from +8 up or from −8 down.
A short description of test [6]: plasmodial surface anion channel blockers, osmotic lysis – cell-based, P. falciparum Indochina, OD700, 18 h, primary screen (AID 1157). The conditions noted are these: P. falciparum Indochina infected erythrocytes, osmotic lysis OD700, 18 h; higher = more signal, called active from +8 up or from −8 down.
Test [7] in a line: S6 kinase pathway phospho-S6 level changes – cell-based, A549, cytoblot, luminescence, serum-stimulated, primary screen (AID 1158).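 Also: serum-stimulated A549 lung adenocarcinoma cells; signal is phosphorylated S6 detected by cytoblot immunostaining with HRP secondary.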 The conditions noted are these: 5 h, higher = more signal.
Test [8] has as its target NADPH oxidase 2 (Homo sapiens) (UniProt P04839). The test can be described thus: compounds shifting NOX2 Amplex Red fluorescence – cell-based, HEK293-NOX2, PMA-stimulated, NOX inhibitor project, primary screen (AID 1159). Also: test concentration not given here. As to conditions: 45 min, higher = more signal, called active from +8 up or from −8 down.
In test [9] the target is NADPH oxidase 4 (Homo sapiens) (UniProt Q9NPH5). The test can be described thus: compounds shifting NOX4 Amplex Red fluorescence – cell-based, HEK293-NOX4, tetracycline-induced, NOX inhibitor project, primary screen (AID 1160). As to conditions: HEK293-NOX4, Amplex Red H2O2 fluorescence, 45 min; higher = more signal, called active from +8 up or from −8 down.
Sequence of NADPH oxidase 4 (Homo sapiens) (Q9NPH5 whole entry, looked up): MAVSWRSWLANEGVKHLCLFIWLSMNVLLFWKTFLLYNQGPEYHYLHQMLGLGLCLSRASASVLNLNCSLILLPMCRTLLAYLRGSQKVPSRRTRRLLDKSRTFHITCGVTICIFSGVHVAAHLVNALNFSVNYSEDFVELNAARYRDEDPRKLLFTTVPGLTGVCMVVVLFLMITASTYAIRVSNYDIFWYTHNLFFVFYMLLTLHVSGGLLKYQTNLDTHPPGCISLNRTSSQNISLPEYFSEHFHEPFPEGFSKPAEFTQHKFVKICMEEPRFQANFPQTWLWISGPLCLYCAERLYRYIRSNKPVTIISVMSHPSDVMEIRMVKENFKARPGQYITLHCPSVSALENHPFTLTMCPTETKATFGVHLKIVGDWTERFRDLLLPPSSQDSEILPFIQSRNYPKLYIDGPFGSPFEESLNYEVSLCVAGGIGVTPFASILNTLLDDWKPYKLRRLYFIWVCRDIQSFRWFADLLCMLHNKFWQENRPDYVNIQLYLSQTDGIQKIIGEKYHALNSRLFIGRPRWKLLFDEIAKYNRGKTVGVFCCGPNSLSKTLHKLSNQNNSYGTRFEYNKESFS
In test [10] the target is NADPH oxidase 5 (Homo sapiens) (UniProt Q96PH1). The test can be described thus: compounds shifting NOX5 Amplex Red fluorescence – cell-based, HEK293-NOX5, NOX inhibitor project, primary screen (AID 1161). The conditions noted are these: HEK293-NOX5, ionomycin, 45 min, higher = more signal.
Sequence of NADPH oxidase 5 (Homo sapiens) (Q96PH1 whole entry, looked up): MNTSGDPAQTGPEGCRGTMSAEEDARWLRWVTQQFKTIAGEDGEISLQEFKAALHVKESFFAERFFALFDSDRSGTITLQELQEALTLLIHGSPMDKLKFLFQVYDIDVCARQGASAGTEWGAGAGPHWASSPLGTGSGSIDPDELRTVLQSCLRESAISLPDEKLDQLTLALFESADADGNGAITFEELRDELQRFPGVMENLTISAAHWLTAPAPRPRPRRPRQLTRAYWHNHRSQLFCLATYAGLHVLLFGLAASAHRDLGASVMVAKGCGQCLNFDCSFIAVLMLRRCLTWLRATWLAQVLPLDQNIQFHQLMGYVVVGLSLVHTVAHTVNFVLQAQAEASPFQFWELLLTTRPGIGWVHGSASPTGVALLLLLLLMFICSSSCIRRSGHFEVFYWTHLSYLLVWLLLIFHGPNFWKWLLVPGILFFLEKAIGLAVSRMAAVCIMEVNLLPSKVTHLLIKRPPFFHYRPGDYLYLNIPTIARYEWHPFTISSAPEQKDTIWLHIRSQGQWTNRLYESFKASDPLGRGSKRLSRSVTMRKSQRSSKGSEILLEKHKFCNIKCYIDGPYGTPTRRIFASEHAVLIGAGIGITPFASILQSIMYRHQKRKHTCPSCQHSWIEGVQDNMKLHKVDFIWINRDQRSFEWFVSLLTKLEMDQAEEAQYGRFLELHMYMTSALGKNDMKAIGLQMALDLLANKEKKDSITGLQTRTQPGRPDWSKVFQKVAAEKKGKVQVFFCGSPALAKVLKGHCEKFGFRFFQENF
Test [11] is described as follows: compound effects on lung adenocarcinoma cell viability – A549, calcein-AM fluorescence, 48 h, basal, profiling panel (AID 1162). Also: test concentration not given here. The conditions noted are these: higher = more signal.
Test [12] can be described thus: compound effects on differentiated 3T3-L1 adipocyte viability – cell-based, 3T3-L1 adipocytes, calcein-AM fluorescence, 48 h, basal, profiling panel (AID 1163). Also: test concentration not given here. As to conditions: 3T3-L1 adipocytes viability, higher = more signal.
Test [13] in a line: compound effects on hepatocellular carcinoma cell viability – HepG2, calcein-AM fluorescence, 48 h, basal, profiling panel (AID 1164). Also: test concentration not given here. The conditions noted are these: higher = more signal.
The nature of test [14]: compound effects on multiple myeloma cell viability – MM1S, calcein-AM fluorescence, 48 h, basal, profiling panel (AID 1165). Also: test concentration not given here. The conditions noted are these: higher = more signal.
Test [15] in a line: calcein-AM signal in unstimulated myeloma cells – cell-based, calcein-AM fluorescence, 48 h, PK04 Diversity Set, profiling panel (AID 1166).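 Also: cells grown under basal conditions without added stimulus; test concentration not given here.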 The conditions noted are these: RPMI8226 myeloma viability, higher = more signal.
Test [16] in a line: JC-1 mitochondrial signal, unstimulated HepG2 cells – cell-based, JC-1 fluorescence, 24 h, 100 nL compound, profiling panel (AID 1167). Also: test concentration not given here. As to conditions: HepG2 mitochondrial potential, higher = more signal.
Test [17] can be described thus: JC-1 mitochondrial signal, unstimulated adipocytes – cell-based, JC-1 fluorescence, 3T3-L1 adipocytes, 24 h, 100 nL compound, profiling panel (AID 1168). Also: test concentration not given here. The conditions noted are these: JC-1 mitochondrial fluorescence, higher = more signal, called active from +8 up or from −8 down.
A short description of test [18]: JC-1 mitochondrial signal, unstimulated myeloma cells – cell-based, JC-1 fluorescence, RPMI8226, 24 h, 100 nL compound, profiling panel (AID 1169). Also: test concentration not given here. The conditions noted are these: JC-1 mitochondrial potential fluorescence, higher = more signal.
A short description of test [19]: JC-1 mitochondrial signal, unstimulated MM1S myeloma – cell-based, JC-1 fluorescence, 24 h, 100 nL compound, profiling panel (AID 1170). Also: test concentration not given here. As to conditions: MM1S mitochondrial potential, higher = more signal.
The nature of test [20]: resazurin metabolic signal in A549 cells – cell-based, resazurin fluorescence, 24 h, PK04 Diversity Set, profiling panel (AID 1171). Also: test concentration not given here. As to conditions: A549 viability, higher = more signal, called active from +8 up or from −8 down.

Each structure is given as a SMILES string. The source made the active and inactive calls.

Sequence of NADPH oxidase 2 (Homo sapiens) (P04839 whole entry, looked up): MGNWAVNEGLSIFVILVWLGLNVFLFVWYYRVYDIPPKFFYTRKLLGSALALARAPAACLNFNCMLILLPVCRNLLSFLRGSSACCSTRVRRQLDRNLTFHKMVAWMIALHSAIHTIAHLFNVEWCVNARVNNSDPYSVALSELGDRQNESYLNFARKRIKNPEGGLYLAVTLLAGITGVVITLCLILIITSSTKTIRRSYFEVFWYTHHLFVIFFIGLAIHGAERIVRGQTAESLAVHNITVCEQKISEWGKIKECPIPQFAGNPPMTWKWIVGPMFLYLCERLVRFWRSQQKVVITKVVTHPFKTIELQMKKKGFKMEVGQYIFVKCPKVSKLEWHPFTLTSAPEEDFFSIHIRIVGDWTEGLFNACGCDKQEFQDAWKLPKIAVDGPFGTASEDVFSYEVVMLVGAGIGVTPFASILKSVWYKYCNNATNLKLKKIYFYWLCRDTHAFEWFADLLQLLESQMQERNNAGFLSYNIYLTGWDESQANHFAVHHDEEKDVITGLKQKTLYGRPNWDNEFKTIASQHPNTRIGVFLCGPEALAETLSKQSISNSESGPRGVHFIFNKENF

For the compound `Cc1ccc(S[C@]2(C(=O)NC(C)C)CC(=O)N(C3Cc4ccccc4C3)[C@@H]2c2ccc(CO)cc2)cc1`, the z-score in test [1] was -0.415 (inactive); in test [3], 2.26 (inactive); in test [4] it was -0.862 (inactive); in test [5], 1.04 (inactive); in [6], -1.88 (inactive); in test [7], 1.95. Besides, the z-score was 0.0257 (inactive) in [8]; -0.029 (inactive) in test [9]; -0.927 in [10]; 0.0188 in [11]; 2.29 in [12]; 0.0794 in [13]. The z-score in test [14] was 0.549; in test [15], -1.02; in [16], 0.0355; in [17], -0.636 (inactive); in test [18] it was 0.758; in test [19], 0.643. The z-score in test [20] was -0.0208 (inactive). For the same compound, the composite z-score in test [2] is -0.357.

Consider `O=C(CS)NCCCCCNC(=O)[C@H]1C[C@H]2C(=O)N[C@@H](Cc3ccccc3)C(=O)N2[C@H]1c1ccc(O)cc1`, for which the z-score is 0.956 (inactive) in test [1]; 6.87 (inactive) in test [3]; -0.29 (inactive) in [4]; -1.1 (inactive) in test [5]; -1.95 (inactive) in test [6]; 0.263 in test [7]. For the same compound, the z-score was 0.99 (inactive) in test [8]; -0.205 (inactive) in test [9]; 0.0913 in test [10]; -0.142 in test [11]; 1.62 in test [12]; -1.02 in test [13]. Also, the z-score is -0.193 in [14]; 0.575 in [15]; 0.248 in [16]; 0.765 (inactive) in test [17]; -0.539 in test [18]; 0.368 in [19]. The z-score in test [20] was 0.411 (inactive). In addition, the composite z-score in test [2] amounted to 0.0371.

For the compound `C=CCN1C(=O)[C@]2(O[C@H](CCn3cc(CCO)nn3)[C@@H]([Si](C)(C)c3ccc(OC)cc3)[C@@H]2C)c2cc(NC(=O)c3ccc(OC)cc3)ccc21`, the z-score is 1.24 (inactive) in [1]; 11.3 (active) in [3]; -0.0473 (inactive) in test [4]; 0.715 (inactive) in [5]; -1.36 (inactive) in test [6]; 0.173 in [7]. Besides, the z-score in test [8] was 0.891 (inactive); in test [9], 1.28 (inactive); in test [10], 0.385; in test [11] it was -0.423; in test [12] it was 0.727; in [13] it was -0.792. Moreover, the z-score is -2.7 in [14]; -4.31 in test [15]; 3.04 in test [16]; 1.61 (inactive) in [17]; -1.09 in test [18]; 0.122 in test [19]. The z-score in test [20] is -2.65 (inactive). The composite z-score in test [2] was 0.13.

Turning to `CO[C@]12C=C(Br)[C@@H](C[C@@H]1c1ccccc1)[C@@]1(CO1)C2=O`, the z-score in test [1] is 2.36 (inactive); in [3], -0.0452 (inactive); in test [4], -0.698 (inactive); in test [5], 0.422 (inactive); in test [6] it was -1.7 (inactive); in test [7], 0.716. Further, the z-score in test [8] was 0.575 (inactive); in test [9] it was 0.625 (inactive); in test [10], 0.339; in test [11], -1.08; in test [12], 1.18; in [13], -1.08. In addition, the z-score is -2.34 in [14]; -1.62 in test [15]; -0.143 in test [16]; 1.12 (inactive) in [17]; -0.376 in [18]; 0.0484 in [19]. For the same compound, in test [20], the z-score is -0.446 (inactive). In test [2], this compound returned a composite z-score of 0.166.

On to `O=C1OCC=C[C@H]2OC34C=CCN(Cc5ccccc5)C(=O)[C@H]3N(CCO)C(=O)[C@@H]4[C@@H]12` (stereo not given in full), for which the z-score in test [1] is 2.41 (inactive); in test [3], 0.286 (inactive); in test [4], -0.44 (inactive); in test [5], -1.32 (inactive); in test [6], -1.34 (inactive); in test [7], 0.262. In addition, the z-score in test [8] was 1.53 (inactive); in [9], 1.18 (inactive); in [10], 1.75; in [11] it was 0.125; in [12] it was 0.474; in test [13], -0.885. Moreover, the z-score was 1.12 in [14]; 0.44 in test [15]; -0.255 in [16]; 0.367 (inactive) in test [17]; -0.0019 in test [18]; -0.216 in test [19]. The z-score in test [20] was 0.54 (inactive). The compound further yielded a composite z-score in test [2] of -0.0104.

Regarding `O=C1O[C@H](c2ccccc2)[C@H](c2ccccc2)N2[C@H]1[C@@H](C(=O)Nc1nc3ccccc3s1)[C@]1(C(=O)Nc3ccc(C#CC4=CCCCC4)cc31)[C@H]2c1ccccc1OCCO`, the z-score in [1] was -0.485 (inactive); in test [3], 1.96 (inactive); in [4] it was 2.21 (inactive); in test [5], 0.344 (inactive); in test [6], 1.41 (inactive); in [7], -0.0532. The z-score is 0.76 (inactive) in test [8]; 0.195 (inactive) in test [9]; 0.963 in test [10]; -0.639 in test [11]; 0.313 in test [12]; -0.557 in test [13]. For the same compound, the z-score in [14] was -1.63; in test [15], -1.07; in test [16], -2.86; in [17], -1.06 (inactive); in test [18] it was -0.798; in test [19], -1.46. Besides, in test [20], the z-score is -0.893 (inactive). The compound further registered a composite z-score in test [2] of 0.179.

Consider `Cc1ccccc1C(O)C1C=CC2C(=O)N(c3ccccc3)C(=O)C2N1Nc1ccc(C#N)cc1` (stereo not given), for which the z-score in test [1] is 0.307 (inactive); in test [3], 26 (active); in test [4] it was 14.9 (active); in test [5] it was 3.53 (inactive); in test [6], 1.81 (inactive); in [7], -0.762. In addition, the z-score in test [8] was -0.865 (inactive); in test [9] it was -4.92 (inactive); in test [10] it was -3.18; in [11] it was 0.916; in test [12], -0.175; in test [13], 2.03. The z-score in test [14] is -0.113; in test [15], 0.0872; in test [16], 0.258; in [17] it was -1.55 (inactive); in test [18], -0.472; in test [19], 0.99. Also, the z-score in [20] is 0.682 (inactive). The compound further had a composite z-score in [2] of 1.1.

On to `COc1cc(CO)cc(I)c1O[C@H]1C=C(C(=O)NCCO)C[C@@H](NCCc2c[nH]c3ccccc23)[C@@H]1O`, for which the z-score in [1] is 0.878 (inactive); in test [3], 11.3 (active); in test [4], 0.928 (inactive); in [5], 1.22 (inactive); in test [6], -0.869 (inactive); in test [7], 2.21. The z-score was -0.912 (inactive) in test [8]; -1.4 (inactive) in [9]; -0.447 in test [10]; 1.74 in test [11]; -0.335 in [12]; 0.0706 in test [13]. The z-score in test [14] was -0.68; in test [15], -0.391; in [16], -1.01; in [17] it was 1.01 (inactive); in test [18], 0.166; in test [19] it was -0.389. For the same compound, the z-score in [20] is 0.279 (inactive). This compound gave a composite z-score in test [2] of 0.335.

With `CO[C@H]1COC(=O)CC=C[C@H](C)[C@@H](OC)COC(=O)CC=C[C@@H]1C`, the z-score is 1.32 (inactive) in test [1]; 1.35 (inactive) in test [3]; 0.636 (inactive) in test [4]; 0.357 (inactive) in test [5]; 0.254 (inactive) in test [6]; 1.26 in test [7]. Besides, the z-score is 0.59 (inactive) in [8]; 1.19 (inactive) in test [9]; 0.435 in test [10]; 1.09 in test [11]; 0.569 in [12]; 1.06 in test [13]. Moreover, the z-score in test [14] was 0.244; in [15], 0.859; in test [16], 1.36; in test [17] it was 0.425 (inactive); in test [18], -0.36; in [19] it was 0.758. Besides, the z-score in test [20] is 0.99 (inactive). Moreover, the composite z-score in test [2] came out at 0.0962.

Values taken from PubChem BioAssay.
